Measurements published in PubChem BioAssay AID1851 (National Center for Advancing Translational Sciences (NCATS), 2009).
Screen size: about 16,000 compounds; about 2,600 (16%) were called active. Another 20% or so got no clear call; they are omitted. Calls come from the whole dose curve; as a rule, active = well fitted curve in the direction sought with a large enough effect; inconclusive = small, poorly fitted or top-dose-only effect, or effect the other way; inactive = no such curve, though single readings can be large or run the other way. The list is a sample of the results.

target: Cytochrome P450 2D6 (Homo sapiens) (UniProt P10635); assay: Cytochrome panel assay with activity outcomes; conditions: recombinant CYP, pro-luciferin dealkylation, luminescence, p450-cyp2d6; series mostly up to 57.1 µM
Sequence (P10635 whole entry, looked up): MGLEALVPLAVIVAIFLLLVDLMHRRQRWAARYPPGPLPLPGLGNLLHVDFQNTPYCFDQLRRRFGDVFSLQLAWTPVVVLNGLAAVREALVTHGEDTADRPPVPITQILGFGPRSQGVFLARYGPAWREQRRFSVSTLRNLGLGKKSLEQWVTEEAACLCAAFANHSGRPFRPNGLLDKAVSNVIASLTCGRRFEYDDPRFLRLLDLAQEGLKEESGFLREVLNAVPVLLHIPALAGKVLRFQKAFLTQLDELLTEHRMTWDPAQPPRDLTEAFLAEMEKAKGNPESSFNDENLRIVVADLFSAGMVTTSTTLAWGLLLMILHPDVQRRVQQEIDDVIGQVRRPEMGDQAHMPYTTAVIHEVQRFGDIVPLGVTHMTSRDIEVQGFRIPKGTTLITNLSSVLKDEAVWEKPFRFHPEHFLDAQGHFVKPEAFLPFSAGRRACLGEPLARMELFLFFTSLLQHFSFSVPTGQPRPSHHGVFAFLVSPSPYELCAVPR
% is set by controls: 0 for no effect and ±100 for the full control effect.

Compound | activity, negative = inhibition | AC50
CCCOc1ccccc1-c1nc2n[nH]nc2c(=O)[nH]1 |  | inactive
Cc1ccccc1/C=C\C1=NCCN1 |  | 25100 nM (active)
COc1cccc(CNc2ccc(F)c(Cl)c2)c1O |  | inactive
COc1ccc(C(=O)c2c[nH]c(C(=O)NCc3cccs3)c2)cc1 |  | inactive
Cc1c(Cl)cccc1NC(=O)CC1NCCNC1=O (stereo unspecified) |  | inactive
CCCS(=O)(=O)N1CCCC(C(=O)NCCN2CCOCC2)C1 (stereo unspecified) |  | inactive
O=c1oc(-c2cccs2)nc2ccc(Br)cc12 |  | inactive
Cc1nc2ncnn2c(C)c1CCC(=O)NCCC1=CCCCC1 |  | inactive
CCOC(=O)c1cc2c(=O)n3ccccc3nc2n(CCCOC)c1=NC(=O)C(C)(C)C |  | inactive
CCN1C(=O)[C@H]2[C@H]3[C@H](O)[C@H](O)C/C(=N/NC(=O)OCc4ccccc4)[C@@H]3CC[C@@H]2C1=O | 10.8% [at 11.4 µM] (inactive) | 
O=C(CSc1ccc(C(F)(F)F)cc1[N+](=O)[O-])Nc1ccccc1 |  | inactive
O=S(=O)(c1cccc2c(I)cccc12)N1CCCNCC1 |  | 10000 nM (active)
Cc1cc(NC(=O)c2ccc(S(=O)(=O)N(C)C)cc2)n(-c2ccccn2)n1 |  | inactive
CN(Cc1ccccc1)Cn1ccnc1 |  | 794 nM (active)
Cn1cc(C(=O)N/N=C/C(Br)=C\c2ccccc2)ccc1=O |  | inactive
O=c1cc(CSc2ccccc2)[nH]c(=S)[nH]1 |  | inactive
COCc1cc(=O)[nH]c2cc(NC(=O)C(F)(F)F)c(C)cc12 |  | inactive
COC(=O)C/C=C\[C@H](C)[C@@H](OC)c1ccccc1Br | 12.6% [at 11.4 µM] (inactive) | 
COC(=O)c1c(C)[nH]c(C)c1C(=O)c1ccccc1Cc1ccccc1 |  | inactive
CN(C)CCCN1c2ccccc2C(C)(C)c2ccccc21 |  | 3980 nM (active)
COc1ccc(OC)c(N(CC(=O)N2CCc3ccccc3C2)S(C)(=O)=O)c1 |  | inactive

Compound | activity, negative = inhibition | AC50
N[C@@H](CC1=CS(=O)(=O)c2ccc(Cl)cc21)C(=O)O | -13.3% [at 11.4 µM] (inactive) | 
CCOCC(=O)Nc1cc(C(=O)Nc2cccc(C)c2C)ccc1Cl |  | inactive
COCC(=O)Nc1c(I)c(C(=O)NC[C@@H](O)CO)c(I)c(C(=O)N(C)C[C@@H](O)CO)c1I | -0.434% [at 25.6 µM] (inactive) | 
C#CCCCO/N=C1/C[C@@H](O)[C@@H](O)[C@@H]2[C@@H]3C(=O)N(C[C@@H]4CCCO4)C(=O)[C@H]3CC[C@@H]12 | 9.44% [at 11.4 µM] (inactive) | 
Cc1ccc(C)c(Cn2c(C(=O)OC(C)C)cc3c2ccn3C)c1 |  | inactive
COc1cccc(N(CC(=O)Nc2cccc(C(C)=O)c2)S(C)(=O)=O)c1 |  | 141 nM (active)
O=C1CC[C@H](NC(=O)c2ccccc2)C(=O)N1 | 1.49% [at 11.4 µM] (inactive) | 
CO[C@]1(NC(=O)[C@H](C(=O)O)c2ccc(O)cc2)C(=O)N2C(C(=O)O)=C(CSc3nnnn3C)CO[C@H]21 |  | inactive
CC(=O)c1cc2c(cc1NC(=O)c1c(-c3ccccc3)noc1C)OCO2 |  | inactive
COc1[nH]c2ccc(F)cc2c1C(=O)OCC1CCN(CCNS(C)(=O)=O)CC1 |  | inactive
Cn1c(=O)c2[nH]c(CCCCc3nc4c([nH]3)c(=O)n(C)c(=S)n4C)nc2n(C)c1=S | -8.04% [at 11.4 µM] (inactive) | 
Cc1ccc(O)c(-c2cc(C(F)(F)C(F)F)nc(-c3ccccc3)n2)c1 |  | inactive
CN(C)CCCNc1ncnc2nc[nH]c12 | 1.66% [at 11.4 µM] (inactive) | 
Cc1nc2cnc(N(C)C)nc2n(-c2ccccc2)c1=O |  | inactive
COc1ccc2[nH]cc(CCNc3ncncc3-c3cccc(NS(C)(=O)=O)c3)c2c1 |  | 3160 nM (active)
CO[C@@H]1COC(=O)[C@H](CCSC)NC(=O)C/C=C\[C@@H](C)COC(=O)[C@@H]2CCCN2C(=O)C/C=C\[C@H]1C | 11.2% [at 11.4 µM] (inactive) | 
O=C(c1ccncc1)N1CCC2(CCCN(Cc3ccccc3)C2)CC1 |  | inactive
CC(C)NC(=O)N1CCCC2(CCN(C(=O)c3ccncc3)CC2)C1 |  | inactive
COc1ccccc1CN1CCC2(CC1)CCN(C(=O)c1ccco1)CC2 |  | 12600 nM (active)
Cc1ccn2cc(CSc3ccccc3N)nc2c1 |  | 1260 nM (active)
CC(=O)Nc1nc(NC(C)=O)c2[nH]c(CO)nc2n1 | -2.84% [at 11.4 µM] (inactive) | 

Compound | activity, negative = inhibition | AC50
Clc1cccc(Cl)c1NC1=NCCN1 |  | 10000 nM (active)
COC(=O)[C@@]1(Cc2ccccc2)[C@H]2c3cc(C(=O)N4CCCC4)n(Cc4ccc(S(C)(=O)=O)cc4)c3C[C@H]2CN1C(=O)c1ccccc1 |  | inactive
CC(=O)N1N=C(c2cccc([N+](=O)[O-])c2)OC1c1ccc(Cl)cc1Cl (stereo unspecified) |  | inactive
Cc1cccc(C)c1NC(=O)CS(=O)CC(=O)Nc1ccc(F)cc1F (stereo unspecified) |  | inactive
O=C(O)CN(CCN(CC(=O)O)CC(=O)O)CCN(CC(=O)O)CC(=O)O |  | inactive
COCCn1c(=O)c(-c2cccc(F)c2)nc2cncnc21 |  | inactive
COc1ccccc1NC(=O)N1CCCC1C(=O)NCc1ccc2c(c1)OCO2 (stereo unspecified) |  | 14100 nM (active)
N#Cc1sc2nc(-c3cccs3)cc(-c3ccc(Cl)cc3)c2c1N |  | inactive
O=C(Nc1nnc(C2CC2)s1)c1ccncc1 |  | inactive
C=C(CC1([C@@H](NP(=O)(c2ccccc2)c2ccccc2)[C@H]2C[C@@H]2CCCC)CC1)c1ccccc1 |  | inactive
Cc1ccc(C(=O)C(OC(=O)CNS(=O)(=O)c2ccccc2)c2ccccc2)cc1 (stereo unspecified) |  | inactive
Cn1c(=O)cc(OCCCC(=O)N2CCN(c3ccccc3)CC2)c2ccccc21 |  | inactive
COC(=O)c1ccccc1-c1ccc(/C=C2\C(=O)N(c3ccccc3)N=C2c2ccccc2)o1 |  | inactive
CCCCNC(=O)CSc1nc2cc(OC)c(OC)cc2c(=O)n1Cc1ccc(OC)cc1 |  | inactive
NS(=O)(=O)c1cc2c(cc1Cl)N[C@@H](C(Cl)Cl)NS2(=O)=O |  | inactive
CCc1c(C)nc(N)n2c(SCC(=O)Nc3ccccc3)nnc12 |  | 1410 nM (active)
O=C(O)c1cc(C(=O)C(=O)c2cc(C(=O)O)c(O)c3ccccc23)c2ccccc2c1O | -0.777% [at 11.4 µM] (inactive) | 
Cc1cccc(C(=O)NNC(=O)C2CCCO2)c1 (stereo unspecified) |  | inactive
COc1ccc(NC(=O)N2CC3(CCN(S(C)(=O)=O)CC3)C2)cc1 |  | inactive
